Results published in PubChem BioAssay (NCI).
About 83,000 compounds went through this panel and 20% of them were active in at least one assay; those are over-represented in the sample as a whole.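 Negative percent growth values reflect cell death: -40 means 40% of the cells present at the start died, and -100 means all died.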 Calls of active or inactive are those of the source. The calls were made as follows: active = growth percent below 10; inactive = the rest.

Tests used:
Experiment in all cases: NCI-60 one-dose screen, 48 h (100 = growth as untreated, 0 = no growth, -100 = all killed)
Settings in all cases: 10 µM unless noted
[1] = tested on: SK-MEL-2 melanoma
[2] = tested on: EKVX NSCLC
[3] = tested on: SN12C renal
[4] = tested on: UO-31 renal
[5] = tested on: TK-10 renal
[6] = tested on: ACHN renal
[7] = tested on: CAKI-1 renal
[8] = tested on: A498 renal
[9] = tested on: CCRF-CEM leukemia
[10] = tested on: MOLT-4 leukemia
[11] = tested on: SR leukemia
[12] = tested on: RPMI-8226 leukemia
[13] = tested on: OVCAR-8 ovarian
[14] = tested on: OVCAR-5 ovarian
[15] = tested on: OVCAR-4 ovarian
[16] = tested on: SK-OV-3 ovarian
[17] = tested on: IGROV1 ovarian
[18] = tested on: HS 578T breast
[19] = tested on: NCI/ADR-RES ovarian
[20] = tested on: OVCAR-3 ovarian

Measured: growth

COC(=O)N1CC(Oc2ccccn2)C2CC1c1ccccc1O2 (configuration not stated)
inactive: [1] 116% | [2] 104% | [3] 93% | [4] 88.6% | [5] 98.2% | [6] 95.7% | [7] 93.3% | [8] 83.4% | [9] 87.8% | [10] 94.5% | [11] 94.8% | [12] 85.6% | [13] 98.7% | [14] 107% | [15] 103% | [16] 103% | [17] 120% | [18] 86% | [19] 98.5%

O=c1c2c3c(sc2n2c(-c4cc(-c5ccccc5)no4)nnc2n1Cc1ccccc1)CCCC3
inactive: [1] 119% | [2] 80% | [3] 90.8% | [5] 120% | [6] 95.4% | [8] 82.2% | [9] 34.8% | [10] 55% | [11] 55.7% | [12] 53.5% | [13] 40.9% | [14] 82.8% | [15] 87.6% | [16] 124% | [18] 101% | [19] 80.6%
active: [4] -41.9% | [7] -67.8% | [17] -11.9%

COc1ccc(/C=C/C(c2cc(OC)c(OC)c(OC)c2)n2ccnc2)cc1O (configuration not stated)
active: [11] 6.18% | [20] 4.86%
inactive: [1] 41.7% | [2] 81.2% | [3] 57.2% | [4] 59.9% | [5] 84.5% | [6] 46.3% | [7] 60.2% | [8] 67.5% | [9] 37.1% | [10] 31.9% | [12] 15.1% | [13] 41% | [14] 103% | [15] 78.8% | [16] 33.5% | [18] 32.1% | [19] 45.7%

NC(=O)c1cnc(Nc2cccc(N)c2)nc1NCCCNC(=O)C1CCC1
inactive: [1] 65.2% | [2] 93% | [3] 33% | [4] 27.8% | [5] 32.1% | [6] 49.5% | [7] 37.2% | [8] 90.4% | [9] 25.9% | [10] 26.1% | [11] 77.1% | [12] 97.3% | [13] 71.1% | [14] 119% | [15] 88.5% | [16] 27.1% | [17] 65.8% | [18] 72.8% | [19] 108%

N#C/C(=C\c1ccc([N+](=O)[O-])cc1)n1nnc2cc(F)c(F)cc21
inactive: [1] 95.9% | [2] 82.1% | [8] 67.6% | [13] 11.4% | [14] 21% | [16] 94.2% | [18] 58.4%
active: [3] 4.63% | [4] -77.8% | [5] 6.11% | [6] -74.9% | [7] 6.07% | [9] 4.63% | [10] 3.58% | [11] -0.476% | [12] -22.4% | [15] 9.19% | [20] -40.1% | [19] 9.64%

Cc1ccc(Cl)cc1NC(=O)c1sc2nc3c(cc2c1N)C(=O)CCC3
inactive: [1] 64.5% | [2] 75.3% | [3] 80.6% | [4] 83.4% | [5] 96.6% | [6] 55.9% | [7] 41.4% | [8] 51.2% | [9] 49.2% | [10] 84.9% | [11] 68.9% | [12] 95.1% | [13] 90% | [14] 94.2% | [15] 90.1% | [16] 42.4% | [17] 75.7% | [18] 60.9% | [19] 43.8%

O=C(O)COc1ccc(Cl)c(Cl)c1
inactive: [1] 118% | [2] 104% | [3] 114% | [4] 108% | [5] 116% | [6] 107% | [7] 107% | [8] 110% | [9] 100% | [10] 101% | [11] 93.7% | [12] 101% | [13] 105% | [14] 106% | [15] 113% | [16] 105% | [20] 123% | [18] 123%

O=c1nc(-c2ccccc2)c2cc(-c3ccc(C(F)(F)F)nc3)ccc2[nH]1
inactive: [1] 103% | [2] 97.8% | [3] 102% | [4] 75.8% | [5] 99.9% | [6] 96.5% | [7] 93.1% | [8] 104% | [9] 46.5% | [10] 83.3% | [11] 93.2% | [12] 91.3% | [13] 106% | [14] 97.6% | [15] 108% | [16] 105% | [17] 111% | [18] 95.7% | [19] 98.4%

CC1(C)OB(O)c2cc(-c3nc4ccc5[nH]ncc5c4c4c3CCCC4)ccc21
inactive: [1] 59.3% | [2] 71.8% | [3] 51.2% | [4] 34.4% | [5] 73.4% | [6] 21.1% | [7] 20.8% | [8] 21.9% | [9] 50.2% | [10] 30.7% | [11] 24.5% | [12] 28.1% | [13] 46.3% | [14] 105% | [15] 67.1% | [16] 33.1% | [18] 68.7% | [19] 61.8%

COc1ccc(/C=C(/C(=O)n2cnnn2)c2cc(OC)c(OC)c(OC)c2)cc1
active: [8] 1.86% | [9] 5.78% | [12] 3.48% | [20] 1.46%
inactive: [1] 57.6% | [2] 46.5% | [3] 42.6% | [4] 42.4% | [5] 44.9% | [6] 48% | [7] 36.1% | [10] 40.5% | [11] 14.8% | [13] 22.1% | [14] 41.2% | [15] 60.6% | [16] 14.6% | [18] 13.5% | [19] 12.2%

CNC(C)[C@H]1CCC2C3CC=C4C(=O)[C@@H](NC(=O)C=C(C)C)CC[C@]4(C)C3CC[C@@]21C (some centres not stated)
active: [4] -35.5% | [7] 3.96% | [9] -20% | [10] -55.8% | [11] -49.7% | [12] -43.7% | [15] -13.3% | [17] 9.81%
inactive: [1] 23.8% | [2] 24.2% | [3] 17% | [5] 60.1% | [6] 26% | [8] 56% | [13] 42.5% | [14] 66.3% | [16] 46.4% | [18] 10.2% | [19] 39.1%

COc1cc(Cl)c(C)cc1NC(=O)c1cc2ccccc2cc1O
active: [1] -33.1% | [2] 0.938% | [3] 8.39% | [4] 0.513% | [5] 6.75% | [6] 4.34% | [7] -12.7% | [8] -9.59% | [9] 7.39% | [11] 8.6% | [12] 7.23% | [19] 0.336%
inactive: [10] 17.5% | [13] 11.9% | [14] 20% | [15] 20.7% | [16] 14.8% | [17] 11.9% | [18] 23.8%

CC1(C)C(N)=Nc2cc(OCCCN3Cc4ccccc4C3)c(OCC3CC3)cc21
inactive: [1] 108% | [2] 77.6% | [3] 84.5% | [4] 58.6% | [5] 81.3% | [6] 96.6% | [7] 52.5% | [8] 92% | [9] 19.1% | [10] 36.1% | [11] 32.4% | [12] 44.3% | [13] 76.8% | [14] 83.2% | [15] 91.4% | [16] 75% | [17] 80.2% | [18] 71.7% | [19] 92.9%

CCOC(=O)CC1CSC(Nc2ccccc2)=N1 (configuration not stated)
inactive: [1] 97.4% | [2] 104% | [3] 103% | [4] 91.8% | [5] 86% | [6] 105% | [7] 103% | [8] 83% | [9] 98.3% | [10] 101% | [11] 98.5% | [12] 105% | [13] 101% | [14] 104% | [15] 112% | [16] 105% | [20] 102% | [18] 103% | [19] 99.8%

COc1ccc(/C(C)=C(\c2ccc(Cl)cc2)c2ccc(OCCN3CCCCC3)cc2)cc1
active: [11] -7.55% | [12] 7.75%
inactive: [1] 56.2% | [2] 69.1% | [3] 69.2% | [4] 48.1% | [5] 95.7% | [6] 77.3% | [7] 37.2% | [8] 86.8% | [9] 37.5% | [10] 41.6% | [13] 69.6% | [14] 67.9% | [15] 59.9% | [16] 77.5% | [20] 74.9% | [18] 63.6% | [19] 76.8%

O=C(NC1CC(F)C1)c1cc2cccnc2n1-c1ccc(Cl)c(Cl)c1 (configuration not stated)
inactive: [1] 105% | [2] 98.5% | [3] 96.4% | [4] 69.7% | [5] 90.2% | [6] 95.5% | [7] 84.4% | [8] 99% | [9] 99.7% | [10] 98.9% | [11] 104% | [12] 95.6% | [13] 95.4% | [14] 94.8% | [15] 95.4% | [16] 104% | [20] 102% | [18] 99.2% | [19] 90.1%
